Source: PubChem BioAssay
mHTT-CaM PPI inh – mutant huntingtin-calmodulin interaction inhibitors – biochemical, AlphaScreen, primary screen. inhibition, % at 15 µM. AlphaScreen His-mHTT/GST-CaM binding, luminescence. 190,000 compounds, 3.6% hits
Pf apPOL inh – Pf-apPOL inhibitors, biochemical, fluorescence | Plasmodium falciparum apicoplast DNA polymerase (apPOL) | inhibition, % at 10 µM | 210,000 compounds, 0.25% hits | Recombinant Pf-apPOL, molecular beacon fluorescence, 1.5 h
A number is an active result; – = inactive; · = no result given. This excerpt belongs to a sample that is enriched for hits. Cut-off read from the data, not from the text of the source: active = inhibition above about 50%; inactive = the rest.

SMILES	mHTT-CaM PPI inh	Pf apPOL inh
CC(=O)Nc1cccc(N2CC(C(=O)Nc3ccc(F)cc3C)CC2=O)c1 (stereo unspecified)	–	87.3
OC[C@@H]1[C@@H](c2ccccc2)C(c2ccc(F)cc2)=NN1c1ccccc1	67	–
CCSc1nnc(NC(=O)Cc2csc(Nc3cccc(C(F)(F)F)c3)n2)s1	–	–
CCC[C@H]1[C@@H](NC(=O)c2ccc(Cl)c(C(F)(F)F)c2)CC[C@@]23CCCN2C(=O)CCC[C@@H]13	95.9	–
Cc1ccc(NC(=O)c2cc(S(=O)(=O)N3CCc4ccccc4C3)ccc2F)cc1	–	–
COc1cc(OC)cc(C(=O)Nc2nc(C(=O)NC(C)c3ccccc3)cs2)c1 (stereo unspecified)	–	–
CNC(=O)c1ccccc1N	–	–
COc1nonc1OCCN1CCN(c2ccc([N+](=O)[O-])c3cccnc23)CC1	–	–
Cc1ccc(C(=O)N2CCN(S(=O)(=O)c3ccccc3)C2c2ccc(N(C)C)cc2)cc1 (stereo unspecified)	53	–
O=C(COc1ccccc1)N1N=C(c2ccc(Br)cc2)CC1(O)C(F)(F)F (stereo unspecified)	–	–
O=S(=O)(c1ccc(-c2csc(=Nc3ccccc3)n2CCCO)cc1)N1CCOCC1	–	–
O=C(CSc1nnc(-c2ccco2)c(-c2ccco2)n1)Nc1ccc(C(=O)O)cc1	–	–
CCc1onc(C)c1C1CCCN1Cc1ccc(OC)cc1O (stereo unspecified)	–	–
COc1ccc(C(=O)CSc2nnc(-c3ccco3)n2-c2ccccc2)cc1	–	–
Cc1ccnc(NC(=O)Cn2cccc2-c2nc(-c3ccccc3)cs2)c1	54	–
Cc1cccc(CNC(=O)c2nn(C)c3c2CN(C(=O)c2c(F)cccc2F)CC3)c1	–	–
CC1=NN(C(=O)c2cccc(Cl)c2)C(O)(c2ccc(Cl)cc2)C1 (stereo unspecified)	54	–
CCOc1ccccc1NC(=O)c1ccccc1Cl	–	–
CCCOC(=O)c1ccc(Oc2coc3cc(OC(=O)C(C)C)ccc3c2=O)cc1	–	–
Cc1c(Cl)c([N+](=O)[O-])nn1CCCC(=O)N1CCN(c2ccccc2)CC1	–	–
O=C1/C(=C/c2cc([N+](=O)[O-])ccc2O)Sc2ccccc21	73	–
COc1ccc(N2CCN(C(=O)c3ccc4c(c3)N(C)C(=O)C3CCCCN43)CC2)cc1 (stereo unspecified)	–	–
COc1ccc(-c2ccccc2)cc1NCc1cc(OC)c(O)c([N+](=O)[O-])c1	66	–
CC1CCN(CC2CCN(S(=O)(=O)c3ccc(C(C)(C)C)cc3)CC2)CC1	–	–
O=C1c2ccccc2C(=O)c2c(O)c(O)cc(O)c21	75	–
SMILES	mHTT-CaM PPI inh	Pf apPOL inh
CCCCOc1cccc(C(=O)Nc2ccc(-c3nc4ncccc4o3)cc2)c1	–	–
Cc1cccc(NC(=O)N2CCC(N3CCN(Cc4ccccc4)C3=O)CC2)c1C	100	–
Cn1cccc1C1CC(c2ccccc2Cl)=NN1C(=O)CN1CCOCC1 (stereo unspecified)	–	–
Cc1cccc(C(=O)Nc2c3c(nn2-c2cccc(C)c2C)CSC3)c1	–	–
c1ccc2c(C34CC5CC(C3)CC(c3cccc6ccccc36)(C5)C4)cccc2c1	–	–
Cc1cccc(-n2ccnc2SCC(=O)Nc2ccc(Cl)c(Cl)c2)c1C	95.0	–
CNC(=O)c1ccc(Cn2ccsc2=NC(=O)c2ccc(F)cc2)cc1	–	–
COc1ccc(C2=CC(c3cccc(Br)c3)n3nc(CCCO)nc3N2)cc1OC (stereo unspecified)	53	–
Cc1cc(C)c(O)c(N=Cc2cc3c(cc2[N+](=O)[O-])OCO3)c1	52	–
Cc1cc(Cl)c(OCCCCn2ccnc2)c(Br)c1	–	–
c1ccc(Cc2c[nH]c3ccccc23)cc1	61	–
COc1ccc(CN2CCc3nc(N4CCN(c5ccccc5)CC4)ncc3C2)cc1	–	–
c1ccc(CNc2nc(-c3ccccc3)[n+](-c3ccccc3)s2)cc1	83.6	–
Cn1cc(C(c2ccco2)c2cn(C)c3ccccc23)c2ccccc21	58	–
Cc1ccc(C)c(S(=O)(=O)N2CCCC2CNC(=O)C(=O)NCCC2=CCCCC2)c1 (stereo unspecified)	–	–
Cc1ccc2[nH]cc(CCN3CC(C(=O)Nc4nc5c(C)cccc5s4)CC3=O)c2c1 (stereo unspecified)	81	–
CC(C)(C)C1CCc2onc(C(=O)Nc3ccc(F)cc3F)c2C1 (stereo unspecified)	–	–
O=C(Cc1nc(-c2ccccn2)n[nH]1)NC1CCCC1	98	–
COc1cc(/C=C2/SC(=Nc3ccccc3Cl)NC2=O)cc(OC)c1	–	–
CCOc1ccc(N=C2NC(=O)/C(=C\C=C\c3ccccc3)S2)cc1	–	–
O=C(Nc1ccccc1C(F)(F)F)N1CCCC1c1nc(-c2ccc(F)cc2F)no1 (stereo unspecified)	–	–
Cc1cccc(C)c1NC(=O)Cn1nnc(C(=O)NCc2ccccc2)c1N	–	–
O=C(O)[C@H]1CC=C[C@H]2CCN(Cc3ccc(Cl)c(Cl)c3)C(=O)[C@@H]12	–	–
O=C(NCc1nc(-c2ccccc2)no1)c1ccc(Cn2ccnc2)cc1	–	–
CC1=C(C(=O)Nc2ccccc2)C(c2ccc(F)cc2)n2c(s/c(=C\c3ccc(C)o3)c2=O)=N1 (stereo unspecified)	66	–
SMILES	mHTT-CaM PPI inh	Pf apPOL inh
Clc1cc2nc(-c3ccco3)c(-c3ccco3)nc2cc1Cl	100.0	–
Cc1ccc(-n2nc3c(c2NC(=O)C(C)(C)C)CS(=O)C3)cc1 (stereo unspecified)	–	–
O=C(O)c1ccc(NC(=O)c2ccc(F)c(S(=O)(=O)N3CCOCC3)c2)cc1	–	–
COc1cn(CC(=O)NCc2ccc(F)cc2)c(CN2CCC(C)CC2)cc1=O	–	–
COC(=O)[C@H](CC(C)C)N(CCc1cn(Cc2ccccc2)nn1)S(=O)(=O)c1ccc(F)cc1Br	–	–
O=C1Nc2ccccc2C12NN=C(c1ccccc1O)S2 (stereo unspecified)	100	–
Cc1ccc(C2=NN(C(=O)CN(C)C(=O)C3CC3)C(c3ccccc3)C2)cc1C (stereo unspecified)	–	–
N#CCC[C@@H]1CC[C@]2(CCCN(Cc3ccc(Cl)cc3)C2)O1	74	–
N#CC1=C(N)Oc2n[nH]c(-c3ccccn3)c2C1c1ccccc1F (stereo unspecified)	–	–
CN(CC(=O)NCc1ccc(Cl)cc1)S(=O)(=O)c1ccc2[nH]c3c(c2c1)CCCC3	58	–
COc1ccc(C2CC(C(F)(F)F)n3nc(C(=O)N(C)Cc4ccccc4)c(Cl)c3N2)cc1 (stereo unspecified)	89.0	–
O=C(NCc1ccncc1)c1ccn2c(-c3ccccc3Br)nnc2c1	–	–
O=C(NCc1cccnc1)c1ccc2c(c1)ncn2C1CCCC1	–	–
CCOc1ccccc1-c1noc(-c2ccc(S(=O)(=O)NC)o2)n1	–	–
Cc1nc(-c2ccccc2)sc1C(=O)N1CCOCC1	–	–
Cc1oc(C2CCN(C(=O)c3ccccc3F)CC2)nc1C(=O)N1CCCCC1	–	–
Cc1ccc(CNC(=O)C2(C)CCCN(C(=O)NC(C)C)C2)cc1 (stereo unspecified)	–	–
COc1ccc(CCNC(=O)C2CC(c3ccc(OC)c(OC)c3)=NO2)cc1OC (stereo unspecified)	–	–
